# Experimental data taken from the supplement of paper PMC3334620.
# Whole data set: some 33,000 sequences, median “E-score (-0.5 to 0.5)” near -0.017, cut for the highest 2% near 0.3. The list comes from a sample in which the highest values are over-represented; it also holds similar and randomly drawn sequences.
# Biological target: T1, Sut1 (UniProt P53032)
# T1 sequence: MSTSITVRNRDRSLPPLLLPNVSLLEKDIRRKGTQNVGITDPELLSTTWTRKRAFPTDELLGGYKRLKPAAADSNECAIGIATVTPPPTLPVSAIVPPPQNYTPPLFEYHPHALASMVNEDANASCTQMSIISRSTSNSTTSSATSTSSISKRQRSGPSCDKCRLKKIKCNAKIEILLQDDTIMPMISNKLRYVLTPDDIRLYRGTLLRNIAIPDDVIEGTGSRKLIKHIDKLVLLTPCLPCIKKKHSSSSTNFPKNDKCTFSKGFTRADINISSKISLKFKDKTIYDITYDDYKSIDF
# Assay: PBM E-score (8-mer binding enrichment) (E-score (-0.5 to 0.5)); higher = stronger / more preferred TF binding
# Settings: protein concentration: 200 nM; construct: GST-full length
# Procedure, shortened: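 Bound GST-tagged yeast transcription factors, applied at about 100-200 nM to double-stranded universal all-10-mer Agilent arrays, were detected with fluorescent anti-GST. Scans were normalised with masliner. A modified Wilcoxon-Mann-Whitney statistic, the E-score, was assigned to each ungapped eight-base word pooled with its reverse complement by the Universal PBM Analysis Suite.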
row,Sequence,PBM E-score
1,ACTTGAAC,0.157
2,CGGAGTAG,0.49
3,AAAAATTA,0.228
4,CGAGTCCC,0.014
5,GTATACAA,0.179
6,ACATATAT,0.266
7,ATTCTCAG,0.00054
8,AACGGACG,0.0275
9,GTCCCGCA,-0.159
10,AAGCGCAC,0.00639
11,CCATCTCC,0.256
12,GGAGCGAA,0.0455
13,CTCTGAGA,-0.0987
14,ATCCCGGA,0.328
15,CTCTGTGA,-0.105
16,ACACCGGT,0.0191
17,ACTTGGTC,0.183
18,CTCGTTAA,0.1
19,GGCCCTCA,-0.279
20,CAAGTTGC,0.0786
21,CATAGGGG,-0.348
22,AATAGCTC,-0.207
23,CACCCCGA,0.134
24,AAAATAAA,0.347
25,AAATAAAT,0.329

row,Sequence,PBM E-score
1,CAACGGTC,-0.0872
2,CCACTCCG,0.444
3,ATTCTATA,0.16
4,AGGCCGGA,0.279
5,CTCCGTCC,0.307
6,ATTGAAAA,0.213
7,CTTTCGGC,0.0219
8,CGGGGCTC,0.0261
9,ACTCCTAT,0.0886
10,ATCAAGAG,0.117
11,ACTTTGCG,0.0957
12,CACACTCC,0.158
13,GCAGAATA,-0.0687
14,ATATAAAG,0.177
15,GTTATAAC,-0.0927
16,GTTGAAAA,0.104
17,ATATGCAG,-0.134
18,GTTCCCTA,-0.238
19,AGACCTCC,-0.207
20,TGCCTAAA,-0.00993
21,AAATAATT,0.338
22,AGATTGAG,0.0927
23,CAGGTCCC,-0.182
24,GGGAATTA,0.143
25,ACTCCGCT,0.452

row,Sequence,PBM E-score
1,AAGCCAAC,0.118
2,CTTTCGGA,0.395
3,AGTATATA,0.395
4,ATTAAATG,0.243
5,CGTCCGCA,-0.177
6,CAGCTGAA,-0.109
7,CCGGAACC,0.185
8,CCAACTCG,-0.141
9,ACCAACAT,0.0524
10,GCTTCCCA,-0.179
11,ATAAATAG,0.295
12,CTGGTTCA,-0.0784
13,AATATATA,0.325
14,GTCGGATA,0.143
15,ATGTAATG,0.23
16,CAGGTGGC,-0.219
17,TCGAACAA,0.102
18,AACGGAAA,0.327
19,AATCTCCG,0.454
20,AGGGGTGG,-0.277
21,ATCTCTCC,-0.0902
22,TGTCAGAA,-0.0161
23,CATAACAA,0.179
24,GGCGAGCC,-0.157
25,ATTATTTC,0.306

row,Sequence,PBM E-score
1,ACGGACGA,0.1
2,ATTGAGTG,0.0241
3,CATGAAGC,-0.0952
4,ATGTGATC,0.144
5,ACCGGTCT,-0.115
6,CGGACTGA,0.298
7,CCGTCCGA,0.0411
8,CAATCGGA,0.286
9,ACACTCGA,-0.106
10,GGAGTATA,0.311
11,TCACTCAA,0.0178
12,GGAGTTCA,0.339
13,CACCGAAG,0.157
14,CCTACTCA,0.021
15,CATTCCGG,0.194
16,GCATCAAA,0.14
17,GCCGAACA,0.126
18,ATTATAAA,0.275
19,CGATTTAA,0.242
20,GTCCACTA,-0.0452
21,GTCACGAC,-0.0628
22,CTCCGCGC,0.327
23,AGTAGAGG,-0.308
24,TGAGTAAA,0.0705
25,ACATTATC,0.102

row,Sequence,PBM E-score
1,CCGGAGTA,0.49
2,ATATATAC,0.31
3,GAACGGAA,0.166
4,CTAAATTA,0.24
5,GTCCGAAA,0.447
6,AGGCTCCC,-0.0884
7,GTCACCAA,-0.0973
8,AACTCACT,-0.151
9,ACGGACTA,0.431
10,ATAAAGAG,0.0458
11,AGTAAACG,-0.0776
12,AAACACGT,0.116
13,TGGTTAAA,0.159
14,GGGAGTGA,-0.0284
15,CAGGTTGC,-0.135
16,AGTCGAAA,0.115
17,CGGGACTC,0.0911
18,CACTATCA,-0.0232
19,AATGATAG,0.251
20,TAATGATA,0.317
21,CCCCAATC,-0.327
22,CCCAGCCG,-0.222
23,CTAGCTAG,0.132
24,CATATGTC,-0.0849
25,CCTCGGTA,-0.0533

row,Sequence,PBM E-score
1,CGCAAACG,-0.00322
2,CAGGTCAC,-0.398
3,TAGTCCCA,-0.21
4,GATAATTA,0.216
5,ACACTCGG,0.00116
6,AAGATAGG,0.013
7,CGATTTCA,0.0969
8,TTATACAA,0.326
9,CTCCTCCA,-0.147
10,GGGACTCA,-0.288
11,ACTGCTCC,-0.0101
12,GACTTATA,0.326
13,GAACTGTC,0.00324
14,CCGGACAC,0.112
15,ATAGTGGG,-0.0539
16,CAATTCCC,0.072
17,CTAACGAA,-0.0566
18,CGATAAAA,0.303
19,TGTCCGAA,0.428
20,AAGCTCTC,-0.127
21,ATATATAG,0.329
22,CTACCGGA,0.222
23,TATAATCA,0.203
24,CATGGGTC,-0.185
25,CCCCGGTA,0.0227

row,Sequence,PBM E-score
1,CCCTCCGG,0.00905
2,AAGAAAAA,0.319
3,AGGCCATG,-0.206
4,AGGAGTAC,-0.106
5,AGTGAACA,0.0388
6,AGCTCCGG,0.466
7,AGGAATTA,0.137
8,GTCCGTGA,0.251
9,ACGGACAC,0.0824
10,ACCACTCA,-0.156
11,TTCCGCAA,0.166
12,CTCGCCCC,-0.298
13,CCATCGGA,0.255
14,AATTCCCT,-0.0468
15,TACAGCGA,-0.145
16,CTCCCGAA,-0.0868
17,GACTACGA,0.0667
18,AGCCTTCG,-0.203
19,AAACTAAT,0.292
20,CTACGGAG,0.381
21,AGGAGTGA,-0.0299
22,AATTCCGT,0.317
23,AATCGGGC,-0.0945
24,CGTGACCC,-0.111
25,AGGGACTC,-0.186

row,Sequence,PBM E-score
1,CGGCCTGC,-0.186
2,TTATCCAA,0.3
3,AATGGATC,0.0349
4,ATTCCGAA,0.378
5,AACCGGAC,0.345
6,CCTCCGGC,0.106
7,CAAATTCA,0.0268
8,ATCCGCGC,-0.0272
9,AAGTCTAC,0.004
10,GAGTCCAC,-0.108
11,TACACCCA,0.036
12,ATTCCAAA,0.0401
13,AGAGCGGC,-0.125
14,CCTAAAGA,0.0405
15,GAAACGCA,0.026
16,AGCCTACG,-0.109
17,GTTTAAAA,0.19
18,ACCGGAAC,0.29
19,AATTGAAT,0.314
20,CAAAATTA,0.241
21,AAATTAAA,0.333
22,AATAAATT,0.237
23,AAAATCGC,0.159
24,AACCAGTC,0.173
25,ACGTTTGA,0.132

row,Sequence,PBM E-score
1,CCTAGCCC,-0.128
2,TAGAATAA,0.207
3,AGCCCATC,-0.23
4,ATAATAAT,0.295
5,AATCGGCG,-0.0941
6,AGCTCCTG,-0.238
7,CGGAAAGA,0.312
8,ACCATAAC,0.0292
9,TAATTTAA,0.283
10,ATCCGGCC,0.135
11,CCACCGGC,0.0248
12,CAGTCGAC,-0.0872
13,CTCCGTTC,0.32
14,CACCGGCC,-0.231
15,AGCCTTCC,-0.158
16,CCTTGCAG,-0.143
17,GTACCGCA,0.102
18,CAGGAGTC,0.0824
19,GGCTTACA,0.0643
20,ATTTCCGA,0.231
21,GATTGAAC,0.00278
22,TATATAAA,0.248
23,CTCAAGCC,-0.126
24,AGCTTAAC,0.0213
25,GGACTTAA,0.326
